Read-out in assay [1]: Monocyte Chemoattractant Protein-1 (MCP1), CCL2 (gene 6347)
The assay is described as follows: BSK_SAg_MCP1: BioMAP Diversity Plus: SAg Assay for Monocyte Chemoattractant Protein-1 (MCP1) Biomarker Activity (AID 2283090). To be noted: primary human HUVEC with PBMC; actives raise or lower the signal. The method, boiled down: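 Values derive from bidirectional fitting of ELISA-measured MCP1 against DMSO controls. Readings were taken 24 h after dosing human vascular endothelial cells co-cultured with peripheral blood mononuclear cells under superantigen stimulation.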

Read-out in assay [2]: E-selectin (Homo sapiens) (UniProt P16581)
The assay is described as follows: BSK_SAg_Eselectin: BioMAP Diversity Plus: SAg Assay for Eselectin Biomarker Activity (AID 2283091). Particulars: primary human HUVEC with PBMC; actives raise or lower the signal. The essentials: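 Endpoint values derive from bidirectional fitting relative to DMSO, using ELISA-measured E-selectin in a human vascular co-culture (umbilical vein endothelium plus PBMC) sampled 24 h after dosing.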

Read-out in assay [3]: Monokine induced gamma interferon (MIG), CXCL9 (gene 4283)
The assay is described as follows: BSK_SAg_MIG: BioMAP Diversity Plus: SAg Assay for Monokine induced gamma interferon (MIG) Biomarker Activity (AID 2283092). Particulars: primary human HUVEC with PBMC; actives raise or lower the signal. The method, boiled down:
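HUVEC plus human PBMC co-culture, chemicals dosed and MIG (CXCL9) quantified by ELISA at 24 h. Bidirectional curve fitting against DMSO as negative control and baseline, so both gain and loss of signal count as activity.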

Assay [4] in a line: BSK_SAg_PBMCCytotoxicity: PBMC Cytotoxicity Assessment in the BioMAP Diversity Plus: SAg Assay (AID 2283093).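 For AC50: PBMC superantigen activated with SEB plus TSST-1 one hour after compound addition.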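 Note: PBMC viability measured as Alamar Blue reduction fluorescence at 546/580 nm; fitted both ways against DMSO so a hit may be loss or gain of signal.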 To be noted: primary human HUVEC with PBMC. The essentials: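 Alamar Blue reduction (6 h, 546/580 nm) reports PBMC cytotoxicity after 90 h superantigen activation (SEB, TSST-1; 20 ng/mL final each) with 1 h compound pre-treatment. Gain or loss of signal fitted versus DMSO.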

Read-out in assay [5]: Interleukin-8 (IL8), CXCL8 (gene 3576)
The assay is described as follows: BSK_SAg_IL8: BioMAP Diversity Plus: SAg Assay for Interleukin-8 (IL8) Biomarker Activity (AID 2283094). Particulars: primary human HUVEC with PBMC; actives raise or lower the signal. The method, boiled down: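 Chemicals were dosed onto a human endothelial–PBMC co-culture, and IL-8 was quantified by ELISA after 24 h. Both increases and decreases were fitted relative to DMSO.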

A short description of assay [6]: BSK_SAg_Proliferation: Cell Proliferation Assessment in the BioMAP Diversity Plus: SAg Assay (AID 2283095).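 Note: relative cell number as total protein by SRB absorbance in sub-confluent culture.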 To be noted: primary human HUVEC with PBMC. The essentials: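 Absorbance of sulforhodamine B at 560 nm reports total protein in a human vascular endothelial/PBMC co-culture after 96 h chemical exposure. Gain or loss of signal is fitted in both directions against DMSO.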

Assay [7] in a line: BSK_SAg_SRB: Viability Assessment in the BioMAP Diversity Plus: SAg Assay (AID 2283096).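 Note: cells read one day after compound addition; hits may be either gain or loss of signal compared with DMSO.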 Particulars: primary human HUVEC with PBMC. The method, boiled down:
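This overt-cytotoxicity endpoint quantifies protein in human endothelial/PBMC co-cultures at 24 h using SRB absorbance (560 nm) after trichloroacetic acid fixation. Values reflect signal change from the DMSO negative control, fitted bidirectionally.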

For assay [8], the target named is human CYP2A6, CYP2A6 (gene 1548) (UniProt P11509). The assay is described as follows: NVS_ADME_hCYP2A6: NovaScreen (NVS) CYP450-related Enzyme Activity (ADME) Assay for human CYP2A6 (AID 2283099; active = hit-call score of the fitted dose curve at least 0.9, where 1 is the maximum). The method, boiled down:
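Loss of fluorescence signal relative to acetonitrile vehicle reported CYP2A6 inhibition in a cell-free system using insect-cell-derived enzyme. Readings were taken at 0.5 h; top concentration in follow-up dose series was 20 uM.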

Assay [9] addresses human CYP2B6, CYP2B6 (gene 1555) (UniProt P20813). The assay is described as follows: NVS_ADME_hCYP2B6: NovaScreen (NVS) CYP450-related Enzyme Activity (ADME) Assay for human CYP2B6 (AID 2283101; active = hit-call score of the fitted dose curve at least 0.9, where 1 is the maximum). The essentials:
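Recombinant human CYP2B6 with fluorogenic substrate, read by fluorescence intensity 1 h after dosing. Primary screen in duplicate at 10 uM, actives followed in concentration series; signal loss relative to acetonitrile control.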

For assay [10], the target named is human CYP19A1, CYP19A1 (gene 1588) (UniProt P11511). The assay is described as follows: NVS_ADME_hCYP19A1: NovaScreen (NVS) CYP450-related Enzyme Activity (ADME) Assay for human CYP19A1 (AID 2283098; active = hit-call score of the fitted dose curve at least 0.9, where 1 is the maximum;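 for AC50: potency for inhibitors seen as loss of fluorescent enzyme signal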). The essentials: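 Compounds were first screened at 10 uM in duplicate against purified enzyme, with a fluorogenic substrate and fluorescence intensity detection after 0.5 h. Inhibition appears as reduced signal against acetonitrile control.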
Sequence of human CYP19A1, CYP19A1 (gene 1588) (P11511 whole entry, looked up): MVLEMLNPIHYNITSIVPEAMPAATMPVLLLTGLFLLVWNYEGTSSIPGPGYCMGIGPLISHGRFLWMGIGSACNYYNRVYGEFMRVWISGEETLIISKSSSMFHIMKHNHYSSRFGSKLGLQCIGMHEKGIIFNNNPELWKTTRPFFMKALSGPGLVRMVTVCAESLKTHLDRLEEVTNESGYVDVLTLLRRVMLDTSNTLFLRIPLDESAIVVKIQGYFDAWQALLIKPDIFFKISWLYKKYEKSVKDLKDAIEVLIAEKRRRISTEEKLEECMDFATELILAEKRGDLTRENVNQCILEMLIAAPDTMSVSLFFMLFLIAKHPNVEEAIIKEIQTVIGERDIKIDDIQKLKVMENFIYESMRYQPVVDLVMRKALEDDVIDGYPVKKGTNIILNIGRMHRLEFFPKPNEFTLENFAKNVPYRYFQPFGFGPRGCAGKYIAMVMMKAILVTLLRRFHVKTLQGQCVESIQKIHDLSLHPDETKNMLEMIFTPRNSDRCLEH

Values joined by “and” are separate entries in the source; they are usually repeats but may differ in a detail not shown here. Equal values may be shown once. Results filed as inconclusive are left out. More than one record can exist for a structure, and the calls need not agree. Active and inactive are the calls of the source. Rule for the calls, unless noted: active = hit-call score of the fitted dose curve at least 0.9, where 1 is the maximum; inactive = score below 0.9.

Sequence of E-selectin (Homo sapiens) (P16581 whole entry, looked up): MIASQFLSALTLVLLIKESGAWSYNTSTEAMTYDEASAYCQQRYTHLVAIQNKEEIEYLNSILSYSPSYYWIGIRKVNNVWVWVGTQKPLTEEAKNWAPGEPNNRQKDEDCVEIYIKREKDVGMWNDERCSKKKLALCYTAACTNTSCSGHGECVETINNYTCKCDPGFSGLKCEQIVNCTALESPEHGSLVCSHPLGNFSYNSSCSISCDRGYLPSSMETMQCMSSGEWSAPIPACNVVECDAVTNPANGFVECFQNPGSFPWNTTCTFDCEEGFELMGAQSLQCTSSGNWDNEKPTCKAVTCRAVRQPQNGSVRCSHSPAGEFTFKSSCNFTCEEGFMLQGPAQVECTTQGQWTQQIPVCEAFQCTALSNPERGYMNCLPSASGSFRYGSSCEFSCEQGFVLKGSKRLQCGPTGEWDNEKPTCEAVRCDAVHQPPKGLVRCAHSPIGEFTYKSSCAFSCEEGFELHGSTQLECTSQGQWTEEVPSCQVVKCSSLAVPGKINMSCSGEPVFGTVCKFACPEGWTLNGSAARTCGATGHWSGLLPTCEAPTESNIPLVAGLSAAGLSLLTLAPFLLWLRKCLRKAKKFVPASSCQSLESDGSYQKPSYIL
Sequence of human CYP2B6, CYP2B6 (gene 1555) (P20813 whole entry, looked up): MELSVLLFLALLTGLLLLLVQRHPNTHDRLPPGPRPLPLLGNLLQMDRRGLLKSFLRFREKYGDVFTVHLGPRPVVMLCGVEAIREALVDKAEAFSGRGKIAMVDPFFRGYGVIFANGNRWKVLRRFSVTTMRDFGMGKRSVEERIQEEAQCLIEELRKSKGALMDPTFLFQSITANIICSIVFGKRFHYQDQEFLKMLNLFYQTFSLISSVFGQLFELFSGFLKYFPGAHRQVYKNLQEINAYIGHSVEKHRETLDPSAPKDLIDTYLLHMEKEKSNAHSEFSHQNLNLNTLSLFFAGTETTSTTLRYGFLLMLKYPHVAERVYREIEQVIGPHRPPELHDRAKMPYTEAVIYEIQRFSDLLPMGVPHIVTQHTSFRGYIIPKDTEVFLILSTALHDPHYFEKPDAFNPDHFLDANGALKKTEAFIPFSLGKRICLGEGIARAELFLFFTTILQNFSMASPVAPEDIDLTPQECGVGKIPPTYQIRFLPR
Sequence of human CYP2A6, CYP2A6 (gene 1548) (P11509 whole entry, looked up): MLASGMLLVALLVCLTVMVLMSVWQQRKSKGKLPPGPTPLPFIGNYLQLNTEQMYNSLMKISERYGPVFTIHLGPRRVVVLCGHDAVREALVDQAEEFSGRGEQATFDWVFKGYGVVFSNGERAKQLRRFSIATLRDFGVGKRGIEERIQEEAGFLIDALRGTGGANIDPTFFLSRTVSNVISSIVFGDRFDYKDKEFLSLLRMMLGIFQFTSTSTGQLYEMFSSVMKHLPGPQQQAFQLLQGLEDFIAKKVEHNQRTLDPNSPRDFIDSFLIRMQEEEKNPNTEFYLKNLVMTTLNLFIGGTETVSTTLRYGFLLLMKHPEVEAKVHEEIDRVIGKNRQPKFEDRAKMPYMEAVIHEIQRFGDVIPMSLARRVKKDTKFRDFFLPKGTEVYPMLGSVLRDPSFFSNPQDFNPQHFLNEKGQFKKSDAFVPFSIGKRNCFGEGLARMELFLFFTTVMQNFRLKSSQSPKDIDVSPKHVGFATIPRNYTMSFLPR

What is called AC50 is the concentration giving half of the maximal activity seen. Consider `C[N+](C)(C)CCCNS(=O)(=O)C(F)(F)C(F)(F)C(F)(F)C(F)(F)C(F)(F)C(F)(F)C(F)(F)C(F)(F)F`, for which the result in assay [1], in assay [2], in [3], in [4], in assay [5] and in assay [6] was inactive. For the same compound, the AC50 in [4] was 51.3 µM (active); in assay [6], 46.5 µM (active); in [7], 43.5 µM (active) and 46.5 µM (active).
Regarding `CCCCCCC=O`, the outcome in assay [1], in assay [2], in [3], in [4], in assay [5] and in assay [6] was inactive. Moreover, in [7], the outcome was inactive.
As for `c1ccc2c(c1)[nH]c1ccccc12`, the result in [1], in assay [2], in assay [3], in assay [4], in assay [5] and in assay [6] was inactive. The outcome in [7] was inactive. Moreover, in assay [5], the AC50 is 2.72 µM (active).
For `CC1(C)CC(O)CC(C)(C)N1[O]`, the result in assay [1], in assay [2], in assay [3], in [4], in assay [5] and in assay [6] was inactive. Moreover, in [7], the result was inactive.
Take `C=CC(=O)NC(C)(C)C`: the outcome in assay [1], in assay [2], in [3], in [4], in assay [5] and in assay [6] was inactive. Also, in [7], the outcome was inactive.
With `Clc1cc(Cl)c(Cl)c(Cl)c1Cl`, the result in assay [1], in assay [2], in assay [3], in assay [4], in assay [5] and in assay [6] was inactive. Moreover, the result in [7] was inactive.
Regarding `CCc1cccc(C)c1N(C(=O)CS(=O)(=O)O)C(C)COC` (centres undefined), the result in [1], in [2], in assay [3], in [4], in assay [5] and in [6] was inactive. Further, in assay [7], the result was inactive.
On to `CC/C=C\CCOC(=O)c1ccccc1O`, for which the half-maximal activity concentration (AC50) in assay [1] is 28.5 µM (active); in assay [2] it was 29.7 µM (active); in assay [4], 33.3 µM (active); in assay [6], 31.2 µM (active); in assay [7], 30.7 µM (active). The outcome in assay [3] and in [5] was inactive.
Turning to `Cc1c(O)cccc1O`, the result in assay [1], in assay [2], in [3], in [5] and in assay [7] was inactive. Moreover, the AC50 in assay [4] and in assay [6] was 31 µM (active) in each case.
Consider `Cc1ccc([N+](=O)[O-])cc1N`, for which the outcome in assay [1], in assay [3], in assay [4], in assay [5], in [6] and in [7] was inactive. In addition, the AC50 was 5.91 µM (active) in assay [2], 10 µM (active) in assay [8] and 2.51 µM (active) in [9].
For `Oc1ccccc1Cc1ccccc1O`, the outcome in assay [1], in assay [2], in [3], in assay [4], in [5] and in assay [6] was inactive. For the same compound, the outcome in assay [7] was inactive.
Regarding `CCCC(CC)c1ccccc1` (centres undefined), the AC50 in assay [10] was 10.4 µM (active).
Take `C=CC(=O)OCCCCCCOC(=O)C=C`: the AC50 in assay [1] is 11 µM (active); in assay [2] it was 5.55 µM (active); in assay [3], 7.05 µM (active); in assay [4], 3.97 µM (active); in [5], 0.714 µM (active); in assay [6], 0.89 µM (active). Moreover, in assay [7], the AC50 is 20 µM (active).
Consider `O=C(OCc1ccccc1)c1ccc(O)cc1`, for which the AC50 in assay [10] was 4.08 µM (active).
`Cc1ccc(C)c(OCCCC(C)(C)C(=O)O)c1`: in assay [10], the AC50 was 15.6 µM (active).
As to `c1ccc2sc(SSN3CCOCC3)nc2c1`, the outcome in assay [1], in assay [2], in [3], in assay [5] and in [7] was inactive. For the same compound, the AC50 is 20 µM (active) in [4] and 8.5 µM (active) in assay [6].
Turning to `CC(C)c1cccc(C(C)C)c1N`, the result in assay [1], in assay [2], in assay [3], in [4], in [5] and in assay [6] was inactive. Also, the result in assay [7] was inactive.
On to `CCCCCCCCC(CO)CCCCCC` (centres undefined), for which the result in [1], in assay [2], in [3], in [4], in [5] and in assay [6] was inactive. For the same compound, the outcome in [7] was inactive.
Regarding `CC=C(C)C=CC=C(C)C`, the AC50 is 2.58 µM (active) in assay [1], 23.4 µM (active) in assay [2], 6.5 µM (active) in assay [5] and 26.5 µM (active) in assay [6]. The outcome in [3], in assay [4] and in assay [7] was inactive.
Take `COC(OC)(C(=O)c1ccccc1)c1ccccc1`: the result in assay [1], in [2], in [3], in assay [4], in [5] and in assay [6] was inactive. Moreover, the result in assay [7] was inactive.
Regarding `CCOC(=O)/C=C\C(=O)OCC`, the result in assay [1], in assay [3], in [4], in assay [5], in [6] and in assay [7] was inactive. Moreover, the AC50 in assay [2] was 20 µM (active).
With `O=C(O)c1ccc2c(c1)C(=O)OC2=O`, the outcome in assay [10] was inactive.
As for `CCN1CN(CC)CN(CC)C1`, the result in [1], in [2], in assay [3], in assay [4], in [5] and in assay [7] was inactive. Besides, the AC50 in assay [6] was 36.3 µM (active).
For the compound `Nc1cccc(N)n1`, the outcome in assay [1], in assay [2], in [3], in assay [4], in assay [5] and in assay [6] was inactive. In [7], the result was inactive.
With `C=CC(=O)OCCCCCCCC(C)C`, the outcome in assay [1], in assay [2], in assay [3], in assay [5] and in [7] was inactive. In addition, the AC50 in [4] was 20 µM (active); in assay [6], 23.3 µM (active).
Regarding `CCCCCCOC(=O)CCCCC(=O)OCCCCCC`, the outcome in assay [1], in [2], in assay [3], in [4], in assay [5] and in assay [6] was inactive. Further, the outcome in assay [7] was inactive.
Turning to `CCCCCCCCCCCC(C)=O`, the AC50 in assay [1] was 31.1 µM (active); in assay [2] it was 33.3 µM (active); in [4] it was 32 µM (active); in assay [5] it was 33.8 µM (active); in [6] it was 34 µM (active). Also, the result in assay [3] and in assay [7] was inactive.
Regarding `CCCCCC1=CCCC1=O`, the outcome in assay [1], in assay [2], in assay [3], in assay [4], in assay [5] and in assay [6] was inactive. Further, the outcome in assay [7] was inactive.
Regarding `C=CCCCCCCCCC=O`, the outcome in [1], in [2], in assay [3], in [4], in assay [5] and in [6] was inactive. The result in [7] was inactive.

The values are drawn from PubChem BioAssay (EPA / NIEHS).
